The structures appear in SMILES notation. Activity calls are given as the source filed them. How the source made its calls: active means hit-call score of the fitted dose curve at least 0.9, where 1 is the maximum; inactive means score below 0.9.

The assay in a line: APR_HepG2_MicrotubuleCSK_72hr: Apredica 72-hour HepG2 Assay for Microtubule CSK Stabilty (AID 2282919). Particulars: HepG2 microtubule cytoskeleton, high-content imaging, actives raise or lower the signal. The protocol: APR_HepG2_72hr is a cell-based, multiplexed-readout assay that uses HepG2, a human liver cell line, with measurements taken at 72 hours after chemical dosing in a 384-well plate.APR_HepG2_MicrotubuleCSK_72hr is one of 10 assay component(s) measured or calculated from the APR_HepG2_72hr assay. It is designed to make measurements of protein conformation, a form of conformation reporter, as detected with fluorescence intensity signals by HCS Fluorescent Imaging technology.Data from the assay component APR_HepG2_MicrotubuleCSK_72hr was analyzed into 1 assay endpoint. This assay endpoint, APR_HepG2_MicrotubuleCSK_72hr, was analyzed with bidirectional fitting relative to DMSO as the negative control and baseline of activity. Using a type of conformation reporter, measures of protein for gain or loss-of-signal activity can be used to understand the signaling at the cellular-level. Furthermore, this assay endpoint can be referred to as a primary readout, because this assay has produced multiple assay endpoints where this one serves a signaling function. To generalize the intended target to other relatable targets, this assay endpoint is annotated to the cell morphology intended target family, where the subfamily is cell conformation.
Cells were treated with dimethyl sulfoxide (DMSO) as a solvent control at a final concentration of 0.5% v/v or with compounds in DMSO with a resulting final DMSO concentration of 0.5% v/v. Compound treatment was done at concentrations of 0.39, 0.78, 1.56, 3.12, 6.24, 12.5, 25, 50, 100, and 200 uM in duplicate on each plate. Cells were treated with compounds for 1, 24, or 72 hr. Carbonyl […] m-chloro-phenylhydrazone (CCCP) and taxol were used as positive controls for mitochondrial function and cytoskeletal stability, respectively; DMSO served as the negative control for this experiment. Cells were fixed by the direct addition of 50 uL formaldehyde in Hank's Balanced Salt Solution (HBSS) to a final concentration of 3.7%. After incubation in the fixation medium for 30 min at room temperature (293-298 K), cells were rinsed twice with HBSS and treated with cell permeabilization buffer (16 uL of 0.5% Triton X-100) for 10 min at room temperature (293-298 K) before labeling. For mitochondrial membrane potential and mitochondrial measurements, pre-fixed cells were incubated with 50 uL of MitoTracker Red CMXRos (Invitrogen) at a concentration of 250 nM for 30 min before fixation. In the remaining cases, post-fixed cells were labeled by incubation with a multiplexed mixture of primary antibodies in HBSS for 60 min at room temperature (293-298 K) to detect immunoreactivity of c-Jun (1:500), phospho-histone H3 (1:100), phospho-histone H2A.x (1:200), p53 (1:400), alpha-tubulin (1:200) and Hoechst 33342 (2 ug/mL). Cells were labeled for multiplexed imaging on two separate plates: a) Hoechst 33342, MitoTracker Red, phospho-histone H3, and alpha-tubulin, and b) Hoechst 33342, phospho-histone H2A.x, and c-Jun. A final rinse with HBSS (50 uL) was performed before analysis. The primary and secondary antibodies for the proteins were phospho-histone H3 (rabbit anti-phospho-histone H3 and FITC-donkey anti-rabbit IgG), phospho-histone H2A.x (mouse anti-phospho-histone H2A.x and FITC-donkey anti-mouse IgG), c-Jun (rabbit anti-phospho-c-Jun and Cy3-donkey anti-rabbit IgG), p53 (sheep anti-p53 and Cy5-donkey anti-sheep IgG), alpha-tubulin (mouse anti-alpha-tubulin and Cy5-donkey anti-mouse IgG). These antibodies are available as the CellCiphr HepG2 assay kit (Millipore).Digital images of each well were captured using a Cellomics ArrayScan VTI (Thermo Scientific Cellomics) (0.8 NA objective, 0.63x optical coupler, and XF-93 filter set) at 20x magnification. The images were acquired using the autofocus feature of the ArrayScan instrument, which entails the following steps. First, the camera focuses on channel 1 (Hoechst 33342), where nuclei are identified. Second, a Z offset of 1 um is used for capturing mitochondria (MitoTracker Red). […]
As for `CN(C)C(=S)S`, the AC50 is 1.78 µM (active).
Take `CC(C)O.CC(C)O.OCCN(CCO)CCO.OCCN(CCO)CCO.[Ti]`: the compound was classed as inactive.
For the compound `Oc1cc(Cl)c(Cl)cc1Cl`, the compound was classed as inactive.
Regarding `Clc1cccc(Cl)c1`, the result was inactive.
On to `CCCCCCCCCCCCc1cccc(S(=O)(=O)O)c1`, for which the compound was called inactive.
Same read-out and setting: the value for `CC(C)(C)c1ccccc1O` was “inactive”; that for `Clc1cccc(Cl)c1Cl` was “inactive”.
In the case of `Cc1cc(C)cc(C)c1`, the outcome was inactive.
Turning to `O=C(N[C@H]1CN2CCC1CC2)c1ccc2c(c1)OCCO2`, the call was inactive.
As to `N#Cc1cccnc1`, the compound was classed as inactive.
For the compound `O=C(O)C1(c2ccc3c(c2)OC[C@H](Cc2ccc(-c4ccccc4)cc2)[C@H]3O)CCCC1`, the call was inactive.
With `OCCN(CCO)CCO`, the call was inactive.

The term AC50 denotes the concentration at which the activity in the assay is half-maximal.

The values above are taken from PubChem BioAssay (EPA / NIEHS).
